Screens: PubChem BioAssay, National Center for Advancing Translational Sciences (NCATS)
Pf growth 48h: P. falciparum growth inhibition at 48 hours (one generation) | P. falciparum luciferase growth in erythrocytes, 48 h | Potency, µM (series often up to 28.7 µM), most hits filed as inhibitors | hit rate 5.9% among 310,000
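Growth was read as firefly luciferase luminescence after a 48 h, 37 C, 5% CO2 exposure of compounds to reporter-bearing P. falciparum cultures (0.1% parasitemia, 2% hematocrit final) in Albumax-supplemented RPMI 1640.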
Shiga inhibitor: blocks Shiga toxin action in Vero cells; inhibition, % at 38.7 µM; Vero cells, Shiga toxin protein synthesis inhibition reporter; AID 2315; hit rate 9.2% among 290,000; in the data active = inhibition mostly above about 28%, no sharp cut-off; inactive = mostly below about 43%
Pf growth 96h: P. falciparum growth inhibition at 96 hours; hit rate 6.9% among 320,000; Potency, µM (top dose mostly 28.7 µM), most hits filed as inhibitors; P. falciparum luciferase reporter growth, 96 h; AID 504834
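P. falciparum expressing integrated firefly luciferase, in erythrocytes at 2% hematocrit, 0.05% parasitemia, incubated with compounds 96 h at 37 C, 5% CO2. Growth inhibition read as loss of luminescence; two-generation exposure targets delayed-death apicoplast inhibitors.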
Cycloheximide cs: counter-screen hit for Shiga toxin inhibitors, cycloheximide; cell reporter, cycloheximide protein synthesis inhibition counterscreen; max response, %; hit rate 12% among 300,000; AID 2314; in the data active = max response mostly above about 13%, no sharp cut-off; inactive = mostly below about 14%; note: read at 38.3 µM for the half of the compounds with a filed dose
Of the large screens only hits and unclear results are named; the others gave an inactive call. The list is not random: actives were taken first. Their share in the collection is about 21%. Unless noted, calls come from the whole dose curve; as a rule, active = well fitted inhibition curve with a large enough effect; inconclusive = small, poorly fitted or top-dose-only effect, or another doubt; inactive = no such curve, though single readings can be large or run the other way.

Cc1c(Cl)cccc1NC(=O)COC(=O)Cn1cnc2c1c(=O)n(C)c(=O)n2C	none (no result: Shiga inhibitor, Cycloheximide cs)
CC1(C(=O)Nc2cccc(C(F)(F)F)c2)CO1 (stereo not drawn)	none
CCCn1cc(NC(=O)c2cc(-c3ccccc3)on2)cn1	Shiga inhibitor 67.7, Cycloheximide cs 35.0 (no result: Pf growth 48h)
C=C(C(=O)c1ccccc1)C(C)C(=C)C(=O)c1ccccc1	Pf growth 48h inconclusive, Pf growth 96h 10µM, Cycloheximide cs 38
O=C(COC(=O)c1ccccc1NCc1ccco1)Nc1ccc2c(c1)OCO2	Shiga inhibitor 62, Cycloheximide cs 27
CCOC(=O)c1sc(NC(=O)c2ccc(Br)o2)cc1C	Shiga inhibitor 124, Pf growth 96h inconclusive, Cycloheximide cs 47
O=C1C(Cc2c[nH]c3ccccc23)NC(=S)N1Cc1ccccc1 (stereo not drawn)	Pf growth 48h inconclusive, Pf growth 96h 13µM
COc1cc(Cl)c(C)cc1NC(=O)c1ccc2c(SCC(=O)O)c3c(nc2c1)CCCC3	Pf growth 48h inconclusive
Cn1cccc1CNC(=O)Nc1ccccc1	Shiga inhibitor 52, Cycloheximide cs 43 (no result: Pf growth 48h)
O=c1[nH]c(=S)[nH]c(O)c1N=Nc1ccc2c(c1)OCCO2	Shiga inhibitor 27.4, Cycloheximide cs 23.4
CNC(=O)c1cc(C(=O)c2ccc(Cl)cc2)c[nH]1	Shiga inhibitor 56, Cycloheximide cs 24 (no result: Pf growth 48h)
Cc1cc(C(=O)Nc2nc(C)c(C(=O)N(C)C)s2)ccc1[N+](=O)[O-]	Shiga inhibitor 54, Pf growth 96h inconclusive, Cycloheximide cs 34
O=C(O)c1ccc(/C=N/Nc2ncc(C(F)(F)F)cc2Cl)cc1	none
CSc1ccc(/C=C(\NC(=O)c2ccco2)C(=O)N2CCCCC2)cc1	none
CCOC(=O)c1[nH]c2ccc(F)cc2c1NC(=O)CN1CCc2cc(OC)c(OC)cc2C1	Pf growth 48h 12µM, Pf growth 96h inconclusive
CCn1cc(C(=O)NCCN(C)C)c(=O)c2cc(F)c(N3CCN(C)CC3)cc21	Pf growth 48h inconclusive, Pf growth 96h inconclusive
O=C(COc1ccccc1)Nc1c2c(nn1-c1ccccc1)CS(=O)C2 (stereo not drawn)	none
Cc1cc(C)c(S(=O)(=O)NCC(c2ccco2)N2CCc3ccccc3C2)c(C)c1 (stereo not drawn)	Pf growth 48h 9.3µM, Pf growth 96h inconclusive (no result: Shiga inhibitor, Cycloheximide cs)
COc1cc(/C=N/NC(=O)c2ccccn2)ccc1OC(=O)c1ccc(Br)cc1	Cycloheximide cs 25.3
COc1ccccc1Cn1nnc2c(=O)[nH]c(C3CCN(C(=O)c4ccccc4Cl)CC3)nc21	Pf growth 48h 9.28µM
O=[N+]([O-])c1cccc(N(CC2CO2)S(=O)(=O)c2ccccc2)c1 (stereo not drawn)	none
Cc1ccc(-n2c(-c3ccccc3)n[nH]c2=S)c(C)c1	Pf growth 96h 13µM
CC1(C)CCC[C@@](C)([C@H]2CC[C@]3(C)[C@@H]2[C@H](O)C[C@@H]2[C@@]4(C)CC[C@H](O)C(C)(C)[C@@H]4[C@@H](O)C[C@]23C)O1	none (no result: Pf growth 48h, Pf growth 96h)
COCCn1c(C)cc(C(=O)COC(=O)c2cncc(Br)c2)c1C	Shiga inhibitor 54.0, Cycloheximide cs 36.1
CC1=NNC(=O)C(CC(=O)Nc2ccc(Cl)c(Cl)c2)C1 (stereo not drawn)	none
O=S(=O)(NC1CCCCCC1)c1cccc2cccnc12	Pf growth 96h 5.2µM
COc1ccc(OC)c(NC(=O)CSc2nnc(-c3cnccn3)n2C)c1	Pf growth 48h inconclusive, Pf growth 96h inconclusive
COc1cc(C(=O)/C=C/c2cccnc2)ccc1O	Cycloheximide cs 16.4
Cc1cc[n+](-c2[nH]c(=O)sc2/C=N/N=C(\[O-])c2ccncc2)cc1C	none
Cc1cc(-c2ccc(C)c(S(=O)(=O)Nc3cc(C)on3)c2)on1	Pf growth 96h inconclusive
CCOc1ccc(Cl)cc1/C=N/NC(=O)CNC(=O)c1ccccc1	none
O=C(CC(Nc1ccccc1Cl)C(=O)O)c1ccccc1 (stereo not drawn)	Shiga inhibitor 91, Cycloheximide cs 68
Cc1ccccc1-n1c(C)nnc1SCc1cc(=O)oc2ccc3ccccc3c12	Pf growth 96h 15µM
NCC(O)CN1CCN(Cc2ccccc2)CC1 (stereo not drawn)	none
Cc1nn(-c2ccccc2)c(C)c1NC(=O)COC(=O)Cc1ccccc1F	none (no result: Shiga inhibitor, Cycloheximide cs)
O=C(Nc1ccc(-c2noc(-c3ccccc3F)n2)cc1)c1cccs1	Shiga inhibitor 71, Pf growth 96h 9.3µM, Cycloheximide cs 46
CCCn1c(CN(Cc2ccccc2)Cc2ccccc2)nc2c1c(=O)n(C)c(=O)n2C	Pf growth 48h inconclusive, Pf growth 96h 9.3µM
O=C(Cn1cc2c(n1)CCCC2)Nc1ccccc1Br	none (no result: Pf growth 48h)
O=[N+]([O-])/C=C1\C=CC=CN1Cc1ccc(Cl)cc1	none
S=C(Nc1cc(Cl)cc(Cl)c1)NC1CCN(Cc2ccccc2)CC1	Pf growth 48h 5.86µM, Pf growth 96h inconclusive
COc1cccc(C2=NOC(C(=O)Nc3cc(C)on3)C2)c1OC (stereo not drawn)	Cycloheximide cs 14
COc1c(C(=O)Nc2ccc(Br)cn2)ccc2ccccc12	Shiga inhibitor 76, Cycloheximide cs 26
COCc1cc(=O)n2[nH]c(-c3cccs3)cc2n1	Pf growth 48h inconclusive
